Source: PubChem
Most compounds without a hit are left out; they make up all but 3.3% or so of the library.
AmpC detergent = AmpC beta-lactamase inhibition with detergent present. P00811. AmpC hydrolysis of nitrocefin, absorbance 480 nm, 0.01% Triton. Potency, µM (titrated, usually from 114 µM), inactives show top-dose activity change, negative = inhibition, hits mostly inhibitors. actives 0.041% (n = 370,000). AID 485294;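 further: 0% = no-compound wells and -100% = no-enzyme wells; nearly all actives have a fitted effect of over 25% in size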
Target sequence (P00811 whole entry, looked up): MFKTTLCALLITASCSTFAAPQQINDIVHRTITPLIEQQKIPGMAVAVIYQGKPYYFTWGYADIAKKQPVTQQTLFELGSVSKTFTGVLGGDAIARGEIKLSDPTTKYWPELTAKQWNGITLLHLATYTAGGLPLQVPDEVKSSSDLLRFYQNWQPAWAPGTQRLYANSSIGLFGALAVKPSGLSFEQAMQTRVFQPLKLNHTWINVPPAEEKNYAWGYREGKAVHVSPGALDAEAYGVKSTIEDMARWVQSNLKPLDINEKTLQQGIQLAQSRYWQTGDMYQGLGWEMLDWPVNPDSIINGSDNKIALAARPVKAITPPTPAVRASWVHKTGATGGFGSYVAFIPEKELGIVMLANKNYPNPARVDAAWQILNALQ
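AmpC (5.3 nM in the dispensed reagent) in 20 mM phosphate pH 7.0 with 0.01% (detergent screen) or 0.0001% Triton X-100 was preincubated with compounds for 15 min at room temperature. Nitrocefin was then added from an 800 uM solution, and hydrolysis was followed at 480 nm.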
AmpC no deterg = blocks E. coli AmpC beta-lactamase in detergent-free assay. P00811. AID 485341. Potency, µM (highest dose often 57.1 µM), without a hit: at the top dose activity change, negative = inhibition, most hits filed as inhibitors. AmpC nitrocefin hydrolysis, absorbance 480 nm, 0.0001% Triton. actives 0.52% (n = 330,000);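 further: plate controls were no compound for no effect and no enzyme for full effect; nearly all actives have a fitted effect of over 20% in size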
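20 mM phosphate pH 7.0 + 0.01% (detergent screen) or 0.0001% Triton X-100; 5.3 nM AmpC reagent; cpd preinc 15 min RT; nitrocefin (800 uM stock) to start; A480 q20 s × 4 min; Activity was normalised to no-enzyme and no-compound control wells.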
Sm TGR block = inhibitors of Schistosoma mansoni thioredoxin glutathione reductase | Q962Y6 | purified TGR, DTNB reduction, TNB absorbance 405 nm | Potency, µM (highest dose often 114 µM), for the others: top-dose activity change, negative = inhibition, most hits filed as inhibitors | actives 3% (n = 360,000); further: nearly all actives have a fitted effect of over 60% in size
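Kinetic colorimetric format: TGR-catalysed, NADPH-driven DTNB reduction monitored via TNB absorbance. Enzyme dispensed at 20 nM; compound exposure 15 min at room temperature before reaction start.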
* hit, by the source's call; ? = inconclusive; . = not tested or not shown; [ ] = another dose, or the depositor's remark. The call rests on the fitted dose curve; in most records, active means well fitted curve in the direction sought with a large enough effect; inconclusive means small, poorly fitted or top-dose-only effect, or another doubt; inactive means no such curve, though single readings can be large; an effect the other way counts as inactive or inconclusive. Unless noted, on the % scale 0 is the no-effect control and ±100 the full control effect; potency means the concentration at half of the fitted maximal effect.

SMILES	AmpC detergent	AmpC no deterg	Sm TGR block
C/C(=N\NC(=O)c1ccoc1C)c1cccnc1	-9%	-22%	-3%
O=C(Cn1c(=O)oc2ccccc21)N1CCOCC1	4%	-10%	.
Cc1ccc(C(=O)Nc2ncccc2C)cc1S(=O)(=O)N1CCCCC1	-13%	3%	-3%
O=S(=O)(NCc1ccc(Cl)cc1)c1ccc2[nH]c3c(c2c1)CCCC3	-5%	.	-12%
Cc1ccc(-c2ccc(=O)n(CC(=O)NCCN(CC(C)C)CC(C)C)n2)cc1	-1%	4%	-15%
Cc1cccc(-c2nc(CS(=O)CC(=O)NC3CCCC(C)C3C)c(C)o2)c1 (configuration not stated)	?	137%	5µM*
CCN1CCN(C(=O)C2COc3ccccc3O2)CC1 (configuration not stated)	4%	-16%	22µM*
Cc1ccc(S(=O)(=O)NCC23C=CC(O2)C2C(=O)N(c4ccccc4)C(=O)C23)cc1 (configuration not stated)	?	-19%	3.2µM*
N#Cc1ccc(N2C(=O)[C@@H]3C(C(=O)c4cnccn4)=NN[C@@H]3C2=O)cc1	-8%	-26%	8.9µM*
O=C1C2CC(O)CN2C(=S)N1Cc1ccccc1 (configuration not stated)	1%	-1%	2%
CC1CCCCN1C(=O)CSc1nnc(-c2ccco2)n1C (configuration not stated)	-6%	-4%	-18%
CN1CCN(C(=O)c2cc3nc(-c4ccco4)cc(C(F)(F)F)n3n2)CC1	-4%	30%	-2%
CC(=O)NC(Cc1ccccc1)C(=O)NC(Cc1ccccc1)C(=O)O (configuration not stated)	4%	5%	?
COC(=O)C1(C(=O)OC)NOC2C(=O)N(N(C)c3ncc(C(F)(F)F)cc3Cl)C(=O)C21 (configuration not stated)	5%	-26%	-16%
Cc1ccc(NC(=O)N2CCC(NC(=O)c3cccc(C)c3)CC2)cc1	-11%	-14%	?
COc1ccc(OC)c(NCc2cccn2-c2nnc(N3CCCCC3)s2)c1	5%	.	-15%
O=c1[nH]ncc(N2CCN(Cc3ccccc3)CC2)c1Cl	-1%	1%	8%
CCN(CC(=O)N1CCN(Cc2ccccc2)CC1)S(=O)(=O)c1ccc(F)cc1	6%	109%	74%
COCCN(Cc1ccccc1)C(=O)C1CCN(C(=O)Nc2ccccc2)CC1	.	0%	.
COc1cc(OC)c(NC(=O)Cn2cnc3sc(C)c(S(=O)(=O)N4CCN(C)CC4)c3c2=O)cc1Cl	-6%	.	4%
Cc1[nH]n(-c2ccccc2)c(=O)c1C(c1ccccc1[N+](=O)[O-])C(C#N)C#N (configuration not stated)	0%	-34%	8.9µM*
COc1ccc(N(C(=O)CCl)C(C(=O)NCCc2ccccc2)c2cccs2)cc1Cl (configuration not stated)	-7%	1%	10µM*
CC(=O)c1cc(-c2ccccc2)n(CCC(=O)NC(C)c2ccccc2)c1C (configuration not stated)	8%	.	5%
CC(=O)NC(Nc1c(C)n(C)n(-c2ccccc2)c1=O)C(Cl)(Cl)Cl (configuration not stated)	?	-19%	40µM*
O=C(C[n+]1cc(Br)cc(Br)c1)c1ccc(-c2ccccc2)cc1	-2%	-37%	0%
SMILES	AmpC detergent	AmpC no deterg	Sm TGR block
COc1cc(C(=O)Sc2ccc(C)cc2)cc(OC)c1OC	-5%	11%	-21%
Cc1cc(Br)ccc1NC(=O)C1(S(=O)(=O)c2ccc(Cl)cc2)CC1	18%	.	-2%
O=C(N/N=C/c1ccccn1)c1cccc(NC(=O)c2ccccc2Cl)c1	1%	18µM*	-1%
Cc1cccc(NC(=O)/C(C#N)=C/c2cn(CC(=O)NCc3ccco3)c3ccccc23)c1	-8%	14µM*	-4%
COc1cc2[nH]c(=S)nc(NCCc3ccc(S(N)(=O)=O)cc3)c2cc1OC	?	-33%	14µM*
CCOC(=O)/C=C/C(=O)Nc1nccs1	-7%	1%	40µM*
COc1ccc(/C=N\NC(=O)c2ccc(F)cc2)cc1COc1ccccc1C(N)=O	5%	94%	28µM*
COc1ccc(OC)c2sc(N(CCCN(C)C)C(=O)CCS(=O)(=O)c3ccccc3)nc12	0%	121%	3.2µM*
COC(=O)[C@]1(Cc2ccccc2)N[C@H](c2ccc(-c3ccc(Cl)c(Cl)c3)cc2)[C@@H]2C(=O)N(C)C(=O)[C@@H]21	1%	46%	?
Cc1ccc(C(=O)N2CCCC2)cc1S(=O)(=O)N1CCCCC1	3%	11%	1%
CC(=O)c1sc(NC(=O)CCNC(=O)c2ccco2)nc1-c1ccccc1	-12%	26%	-2%
O=C(CSc1nc2ccccc2c(=O)[nH]1)Nc1ccc(Br)cc1	1%	2%	-16%
O=C(NC1CCCCC1)N(CCN1CCOCC1)Cc1cc2cc3c(cc2[nH]c1=O)OCCO3	-17%	45%	-24%
Cc1ccc(C)c(NC(=S)Nc2cccc3cnccc23)c1	-7%	-2%[2.29 µM]	?
COc1ccc(-n2c(CN3CCC(C)CC3)nc3ccc([N+](=O)[O-])cc3c2=O)c(OC)c1	-1%	-35%	?
CCOC(=O)c1c(NC(=O)C(C)OC(=O)C2=COCCO2)sc2c1CCCC2 (configuration not stated)	-9%	5%	0%
CC(/C=C/c1ccco1)=N/NC(=O)OC(C)(C)C	-12%	-9%	40µM*
COc1cc(O)c(C(CC(=O)N2CCOCC2)c2cc(OC)c(OC)c(OC)c2)c(OC)c1 (configuration not stated)	2%	13%	?
Cc1ccc(-n2c(Cc3cccn3C)nnc2SCC(N)=O)cc1	-11%	7%	-10%
O=C(CCS(=O)(=O)c1ccccc1)N(Cc1cccnc1)c1nc2ccc(F)cc2s1	-13%	.	0.89µM*
COc1cccc(CN2CCN(S(=O)(=O)c3ccc(Br)cc3)CC2)c1	-9%	-13%	1%
CCOC(=O)c1[nH]c2ccccc2c1NC(=O)c1cc(OCC)c(OCC)c(OCC)c1	12%	.	5%
CN(CC(=O)Nc1ccccc1Br)C(=O)CNC(=O)Cc1cccc2ccccc12	4%	69%	5%
O=C1N=C(c2ccccc2)S/C1=C\c1cccs1	-16%	-34%	4µM*
Cc1ccn2c(=O)nc(SCC(=O)N3CCCCC3)nc2c1	-14%	-5%	-5%
SMILES	AmpC detergent	AmpC no deterg	Sm TGR block
Nc1nnc(SCC(=O)Nc2ccc(N3CCOCC3)cc2)s1	2%	-5%	10%
COc1cc([N+](=O)[O-])ccc1NC(=O)N1CCCCCC1	0%	-7%	32µM*
CN(C)c1ccc(C2C=C(c3ccc(Cl)cc3OC(F)F)Nc3ncnn32)cc1 (configuration not stated)	2%	-25%	22µM*
O=C(N/N=C/c1ccc([N+](=O)[O-])cc1)c1ccc(NS(=O)(=O)c2cccs2)cc1	?	-26%	-3%
CCN(CCCNC(=O)c1nn(-c2ccc(OC)c(Cl)c2)c(=O)c2c1c1ccccc1n2C)c1cccc(C)c1	5%	.	-13%
CCOC(=O)c1c(NC(C)=O)sc2c(O)cccc12	-11%	-28%	3%[11.4 µM]
Cc1ccc(C(=O)CSc2nc(C)cc(=O)[nH]2)cc1	0%	-20%	1%
COc1ccc(NC(=S)Nc2ccccc2OC)c(OC)c1	1%	4%	.
COc1cccc(NC(=S)Nc2ccc(Br)cc2Cl)c1	7%	-36%	22µM*
